According to publication PMC11062922 (Nature Chemical Biology, 2023):
Read-outs that look alike come from different tables or passages of the source.

Tested on: PLK4
Settings: read-out: apparent Kd, n = 1

Lestaurtinib gave a potency estimated from few doses (compound concentrations:100 nM and 1000 nM (sheet 'Lestaurtinib' of Supplementary Table 1),run:Lestaurtinib_02422_R1,Plate:MR006) of 56.6 nM, a potency estimated from few doses (compound concentrations:100 nM and 1000 nM (sheet 'Lestaurtinib' of Supplementary Table 1),run:Lestaurtinib_02422_R3,Plate:MR006) of 60.8 nM and a potency estimated from few doses (compound concentrations:100 nM and 1000 nM (sheet 'Lestaurtinib' of Supplementary Table 1),run:Lestaurtinib_02437_R1,Plate:MR007) of 58.1 nM. It also gave a potency estimated from few doses (compound concentrations:100 nM and 1000 nM (sheet 'Lestaurtinib' of Supplementary Table 1),run:Lestaurtinib_02437_R2,Plate:MR007) of 61.6 nM, a potency estimated from few doses (compound concentrations:100 nM and 1000 nM (sheet 'Lestaurtinib' of Supplementary Table 1),run:Lestaurtinib_02437_R3,Plate:MR007) of 41 nM and a potency estimated from few doses (compound concentrations:100 nM and 1000 nM (sheet 'Lestaurtinib' of Supplementary Table 1),run:Lestaurtinib_02438_R2,Plate:MR008) of 70.6 nM. The potency estimated from few doses (compound concentrations:100 nM and 1000 nM (sheet 'Lestaurtinib' of Supplementary Table 1),run:Lestaurtinib_02438_R3,Plate:MR008) was 67.9 nM, the potency estimated from few doses (compound concentrations:100 nM and 1000 nM (sheet 'Lestaurtinib' of Supplementary Table 1),run:Lestaurtinib_02443_R1,Plate:MR009) was 70.3 nM and the potency estimated from few doses (compound concentrations:100 nM and 1000 nM (sheet 'Lestaurtinib' of Supplementary Table 1),run:Lestaurtinib_02443_R2,Plate:MR009) was 81 nM. For the same substance, the potency estimated from few doses (compound concentrations:100 nM and 1000 nM (sheet 'Lestaurtinib' of Supplementary Table 1),run:Lestaurtinib_02443_R3,Plate:MR009) was 62.6 nM, the potency estimated from few doses (compound concentrations:100 nM and 1000 nM (sheet 'Lestaurtinib' of Supplementary Table 1),run:Lestaurtinib_02473_R3,Plate:MR010) was 43.1 nM and the potency estimated from few doses (compound concentrations:100 nM and 1000 nM (sheet 'Lestaurtinib' of Supplementary Table 1),run:Lestaurtinib_02482_R2,Plate:MR011) was 113 nM. It also gave a potency estimated from few doses (compound concentrations:100 nM and 1000 nM (sheet 'Lestaurtinib' of Supplementary Table 1),run:Lestaurtinib_02487_R1,Plate:MR012) of 79.1 nM, a potency estimated from few doses (compound concentrations:100 nM and 1000 nM (sheet 'Lestaurtinib' of Supplementary Table 1),run:Lestaurtinib_02487_R3,Plate:MR012) of 83.9 nM and a potency estimated from few doses (compound concentrations:100 nM and 1000 nM (sheet 'Lestaurtinib' of Supplementary Table 1),run:Lestaurtinib_02496_R1,Plate:MR013) of 78.2 nM. The potency estimated from few doses (compound concentrations:100 nM and 1000 nM (sheet 'Lestaurtinib' of Supplementary Table 1),run:Lestaurtinib_02496_R2,Plate:MR013) was 94.1 nM, the potency estimated from few doses (compound concentrations:100 nM and 1000 nM (sheet 'Lestaurtinib' of Supplementary Table 1),run:Lestaurtinib_02496_R3,Plate:MR013) was 53.6 nM and the potency estimated from few doses (compound concentrations:100 nM and 1000 nM (sheet 'Lestaurtinib' of Supplementary Table 1),run:Lestaurtinib_02566_R2,Plate:MR014) was 56 nM. For the same substance, the potency estimated from few doses (compound concentrations:100 nM and 1000 nM (sheet 'Lestaurtinib' of Supplementary Table 1),run:Lestaurtinib_02566_R3,Plate:MR014) was 92.7 nM, the potency estimated from few doses (compound concentrations:100 nM and 1000 nM (sheet 'Lestaurtinib' of Supplementary Table 1),run:Lestaurtinib_02572_R1,Plate:MR015) was 50.1 nM and the potency estimated from few doses (compound concentrations:100 nM and 1000 nM (sheet 'Lestaurtinib' of Supplementary Table 1),run:Lestaurtinib_02572_R2,Plate:MR015) was 77.6 nM. For the same substance, the potency estimated from few doses (compound concentrations:100 nM and 1000 nM (sheet 'Lestaurtinib' of Supplementary Table 1),run:Lestaurtinib_02577_R1,Plate:MR016) was 55.9 nM, the potency estimated from few doses (compound concentrations:100 nM and 1000 nM (sheet 'Lestaurtinib' of Supplementary Table 1),run:Lestaurtinib_02577_R3,Plate:MR016) was 35.1 nM and the potency estimated from few doses (compound concentrations:100 nM and 1000 nM (sheet 'Lestaurtinib' of Supplementary Table 1),run:Lestaurtinib_02584_R1,Plate:MR017) was 56.6 nM. The potency estimated from few doses (compound concentrations:100 nM and 1000 nM (sheet 'Lestaurtinib' of Supplementary Table 1),run:Lestaurtinib_02584_R2,Plate:MR017) was 79.8 nM, the potency estimated from few doses (compound concentrations:100 nM and 1000 nM (sheet 'Lestaurtinib' of Supplementary Table 1),run:Lestaurtinib_02584_R3,Plate:MR017) was 76.3 nM and the potency estimated from few doses (compound concentrations:100 nM and 1000 nM (sheet 'Lestaurtinib' of Supplementary Table 1),run:Lestaurtinib_02601_R3,Plate:MR018) was 59.1 nM. It also gave a potency estimated from few doses (compound concentrations:100 nM and 1000 nM (sheet 'Lestaurtinib' of Supplementary Table 1),run:Lestaurtinib_02606_R2,Plate:MR019) of 68.7 nM, a potency estimated from few doses (compound concentrations:100 nM and 1000 nM (sheet 'Lestaurtinib' of Supplementary Table 1),run:Lestaurtinib_02606_R3,Plate:MR019) of 58 nM and a potency estimated from few doses (compound concentrations:100 nM and 1000 nM (sheet 'Lestaurtinib' of Supplementary Table 1),run:Lestaurtinib_02624_R1,Plate:MR020) of 169 nM. The potency estimated from few doses (compound concentrations:100 nM and 1000 nM (sheet 'Lestaurtinib' of Supplementary Table 1),run:Lestaurtinib_02624_R3,Plate:MR020) was 47.2 nM, the potency estimated from few doses (compound concentrations:100 nM and 1000 nM (sheet 'Lestaurtinib' of Supplementary Table 1),run:Lestaurtinib_02724_R1,Plate:MR021) was 70.6 nM and the potency estimated from few doses (compound concentrations:100 nM and 1000 nM (sheet 'Lestaurtinib' of Supplementary Table 1),run:Lestaurtinib_02724_R2,Plate:MR021) was 57.7 nM. The potency estimated from few doses (compound concentrations:100 nM and 1000 nM (sheet 'Lestaurtinib' of Supplementary Table 1),run:Lestaurtinib_02724_R3,Plate:MR021) was 86.8 nM, the potency estimated from few doses (compound concentrations:100 nM and 1000 nM (sheet 'Lestaurtinib' of Supplementary Table 1),run:Lestaurtinib_02741_R1,Plate:MR023) was 235 nM and the potency estimated from few doses (compound concentrations:100 nM and 1000 nM (sheet 'Lestaurtinib' of Supplementary Table 1),run:Lestaurtinib_02741_R2,Plate:MR023) was 213 nM. The potency estimated from few doses (compound concentrations:100 nM and 1000 nM (sheet 'Lestaurtinib' of Supplementary Table 1),run:Lestaurtinib_02741_R3,Plate:MR023) was 215 nM, the potency estimated from few doses (compound concentrations:100 nM and 1000 nM (sheet 'Lestaurtinib' of Supplementary Table 1),run:Lestaurtinib_02748_R2,Plate:MR024) was 80.7 nM and the potency estimated from few doses (compound concentrations:100 nM and 1000 nM (sheet 'Lestaurtinib' of Supplementary Table 1),run:Lestaurtinib_02752_R1,Plate:MR025) was 93.7 nM. The potency estimated from few doses (compound concentrations:100 nM and 1000 nM (sheet 'Lestaurtinib' of Supplementary Table 1),run:Lestaurtinib_02752_R2,Plate:MR025) was 68.6 nM, the potency estimated from few doses (compound concentrations:100 nM and 1000 nM (sheet 'Lestaurtinib' of Supplementary Table 1),run:Lestaurtinib_02765_R1,Plate:MR026) was 165 nM and the potency estimated from few doses (compound concentrations:100 nM and 1000 nM (sheet 'Lestaurtinib' of Supplementary Table 1),run:Lestaurtinib_02766_R1,Plate:MR027) was 56.5 nM.
